Records with an inconclusive call do not appear. Active and inactive are the calls of the source. Calls come from the whole dose curve; as a rule, active = well fitted inhibition curve with a large enough effect; inconclusive = small, poorly fitted or top-dose-only effect; inactive = no such curve, though single readings can be large or run the other way.
Potency is the fitted concentration of half-maximal effect.

The nature of the test: Acumen qHTS Assay for Inhibitors of the mTORC1 Signaling Pathway in MEF (Tsc2-/-, p53-/-) Cells: Hit Validation. Note: nearly all actives have a fitted effect of over 65% in size. Conditions: Acumen imaging; activity change, negative = inhibition: at 37.3 µM (top of the series). An excerpt: The mammalian target of rapamycin (mTOR) is an intracellular serine/threonine kinase Aberrant regulation of mTOR signaling plays a causative role in a number of human diseases, including cancer, benign tumors such as lymphangioleiomyomatosis (LAM) and Tuberous Sclerosis Complex (TSC), and metabolic diseases such as diabetes and obesity. This project aims to identify inhibitors of ribosomal protein S6 (rpS6) phosphorylation. The phosphorylation of rpS6 is a key event downstream of mTOR activation. The assay uses a phospho-specific antibody of phospho-rpS6 to detect inhibitors of mTOR activation. Mutations in the Tsc1 and Tsc2 genes are the underlying genetic lesions responsible for TSC, causing constitutive activation of the mTORC1 pathway and leading to profound effects on cell metabolism. Aberrant metabolism in cancer has recently received significant attention as a target to develop therapeutic agents in the treatment of cancer.1 As Tsc2-/- cells have lost the ability to respond to energy and growth factor deprivation, these cells are unable to properly down regulate cellular biosynthetic processes in response to metabolic stress, and are thus extremely sensitive to glucose deprivation-induced death.2 A central goal of this project is to explore the unique cell survival and metabolic properties of cells with Tsc1 or Tsc2 by screening for compounds that selectively target the Tsc2-/- MEFs by screening both Tsc2-/- and WT MEF cell lines. We hope to better understand these aspects of TSC physiology in order to exploit them for therapeutic benefit.
NIH Molecular Libraries Probe Production Centers Network [MLPCN]
NIH Chemical Genomics Center [NCGC]
Assay Submitter (PI): Blenis, John; Harvard University
For quantitative high throughput analysis of mTORC1 signaling, we developed a cell-based assay for immuno-fluorescence based detection of rpS6 phosphorylation on the Acumen Explorer that will be used a platform for the primary small molecule screen. Mouse embryonic fibroblasts (MEFs) are cultured in 1536-well plates using DMEM + 10% FBS. Twenty-four hrs after plating, test compounds (solubilized in DMSO) are delivered and incubated with the cells for 24 hrs at 37 degree Celsius. Following the incubation, media with compound is aspirated and the cells are fixed in 4% paraformaldehyde (PFA) containing PBS + 0.2% TX-100. Next, PFA is aspirated, cells are washed two times with PBS plus 0.2% TX-100 and the cells are blocked for 1 hr at room temperature (blocking buffer: LiCOR Blocking Buffer plus 0.2% TX-100). This is followed by aspiration and staining with Alexa-488 conjugated-phospho-rpS6 Ser235/236 antibody for 2 hours at room temperature (Cell Signaling Technology # 4803, 1:50 dilution in blocking buffer). Cells are washed two times with PBS plus 0.2% TX-100, and stained with 10 uM propidium iodide (PI) for 20-25 minutes for cell number measurement (1:500 dilution of Hoescht staining is also added for IN Cell imaging). The plates are scanned on the Acumen Explorer laser scanning instrument (TTP Labtech) using the 488nm laser for simultaneous excitation of the Alexa-488 and PI. […] Fluorescence emission from the PI stain is selected using a 575-640 nm band pass filter. The normalized phospho-S6 staining is calculated as the ratio of the integrated Alexa 488 intensity divided by the integrated PI intensity for the single concentration rapamycin control (7.5 nM) and DMSO columns. […] Inhibition of the pathway is defined based on the normalized phospho-S6 intensity in rapamycin treated cells. Active cells are defined as those with a normalized phospho-S6 staining above this threshold, and each treatment is reported as the % positive cells in the well, where thresholds are defined by selecting wells with the highest and lowest signal and differentiating between the % non-active and % active populations. In addition to the pathway specific phospho-S6 endpoint, the number of PI stained cells from the Acumen is recorded as a measure of cell viability. […]
On the technique in general: qHTS replaces the single test concentration by a dilution series.
In the case of `COc1ccc(OCC(=O)NCc2ccc3c(c2)CCN3C(=O)c2cccc(C)c2)cc1`, the activity change, negative = inhibition is -87.8%.
Regarding `Cc1cc(C)c(NC(=O)c2sc3nc(C)cc(C)c3c2NC(=O)c2ccccc2)c(C)c1`, the activity change, negative = inhibition is -8.54%.
For `CC1C(=O)N2CCCc3cc(S(=O)(=O)Nc4ccc(Br)cc4F)cc1c32` (stereo not given), the Potency was 4.65 µM (active).
Consider `C#CCN1C(=O)C(O)(CC(=O)c2ccc(OC)c(OC)c2)c2cc(Br)ccc21` (stereo not given), for which the activity change, negative = inhibition was -24.1%.
For `CCSc1oc(-c2ccc(F)cc2)nc1S(=O)(=O)c1ccc(C)cc1`, the activity change, negative = inhibition is -25.8%.
As for `CC[C@H](CO)Nc1nc(NCc2ccccc2)c2ncn(C(C)C)c2n1`, the activity change, negative = inhibition is -22.4%.
For the molecule `Cc1cccc(N2CCN(c3ncnc4c3nc3n4CCCCC3)CC2C)c1` (stereo not given), the Potency was 3.29 µM (active).
As for `FC(F)(F)c1cccc(Nc2nc3nonc3nc2Nc2ccc(Cl)cc2)c1`, the Potency was 1.65 µM (active).
Consider `Cc1ccc(S(=O)(=O)c2nc(-c3ccco3)oc2SC(C)c2ccccc2)cc1` (stereo not given), for which the activity change, negative = inhibition is -7.74%.
Take `COc1ccc2c(c1)CC(C(=O)Nc1cc(Cl)ccc1C)CO2` (stereo not given): the activity change, negative = inhibition is -12.5%.
On to `COC(=O)c1ccccc1NC(=O)CCS(=O)(=O)c1nc(-c2ccc3c(c2)OCO3)cc(C(F)(F)F)n1`, for which the activity change, negative = inhibition was -88.3%.
Turning to `CN(c1ccccc1)S(=O)(=O)c1ccc(NC(=O)c2nc(S(C)(=O)=O)ncc2Cl)cc1`, the Potency was 1.47 µM (active).
On to `Cc1ccc(C(=O)CC2(O)C(=O)N(Cc3ccccc3)c3ccc(Br)cc32)cc1` (stereo not given), for which the Potency is 11.7 µM (active).
As for `CC1=C(C(=O)Nc2ccc(C)cc2C)C(c2cc(Br)ccc2F)n2ncc(C(=O)Nc3ccc(C)cc3)c2N1` (stereo not given), the Potency is 9.27 µM (active).
On to `CN(Cc1ccccc1)C(=O)CSc1c2c(nc3ccc(Cl)cc13)CCCC2`, for which the activity change, negative = inhibition turned out to be 9.63%.
With `COc1ccc(S(=O)(=O)NCCc2csc3nc(-c4ccc(Cl)cc4)nn23)cc1C`, the Potency is 11.7 µM (active).
`O=S(=O)(c1cccc2cnccc12)N1CCCNCC1`: the activity change, negative = inhibition is -7.7%.
As to `CCC(C)NC(=O)c1sc2nc(C)c(C(=O)Nc3ccc(C)cc3C)c(-c3ccc(Cl)cc3)c2c1N` (stereo not given), the activity change, negative = inhibition is -10.2%.
On to `COc1cc2ncnc(Nc3ccc(F)c(Cl)c3)c2cc1OCCCN1CCOCC1`, for which the activity change, negative = inhibition is -7.44%.
Turning to `Cc1ccc(C(=O)c2cn(CC(=O)NCc3ccccc3Cl)c3nc(C)ccc3c2=O)cc1`, the activity change, negative = inhibition is -14.2%.
Take `O=C(CN(CCc1ccccc1)S(=O)(=O)c1ccccc1)NCc1ccc(Cl)cc1`: the activity change, negative = inhibition was -3.71%.
Take `Cc1ccc(C(C)C)c(OCC(=O)Nc2cc(-c3nc4ccccc4[nH]3)ccc2C)c1`: the activity change, negative = inhibition is -3.97%.
As to `Cc1ccc(NC(=O)CCNS(=O)(=O)c2cccc3nonc23)cc1Cl`, the activity change, negative = inhibition turned out to be 5.73%.
Take `COc1ccc(N(Cc2ccccc2)C(=O)c2nc(S(C)(=O)=O)ncc2Cl)cc1`: the Potency was 1.85 µM (active).
Same read-out and setting: with `CCCCOc1cccc(C(=O)N(Cc2cccs2)c2ccc(OC)cc2)c1` the figure was 16.5 µM (active).
`Cc1cc(C)cc(OCC(=O)Nc2cccc(-c3nc4ccccc4[nH]3)c2)c1`: the activity change, negative = inhibition was -6.64%.
Turning to `CCC(C)Sc1oc(-c2ccco2)nc1S(=O)(=O)c1ccc(C)cc1` (stereo not given), the activity change, negative = inhibition is 3.02%.
Same read-out and setting: with `O=C(CC(NCc1cccnc1)C(=O)O)Nc1ccc(O)cc1` (stereo not given) the figure was 5.37%.
`COc1ccc(OCC(=O)Nc2ccc3nn(-c4ccc(OC)cc4)nc3c2)cc1`: the activity change, negative = inhibition was 11.1%.
On to `CCC1CCc2nc3sc(C(=O)Nc4cccc(F)c4)c(N)c3cc2C1` (stereo not given), for which the Potency is 5.21 µM (active).
Turning to `COc1ccc(Cl)cc1NC(=O)CCCS(=O)(=O)c1nc(-c2ccc(OC)c(OC)c2)cc(C(F)(F)F)n1`, the Potency is 10.4 µM (active).
Regarding `O=C(Cn1c(=O)c2ccccc2n(CC(=O)Nc2ccc(Cl)cc2)c1=O)NCCc1ccccc1`, the activity change, negative = inhibition is 0.576%.
As for `CCCCN1C(=O)C(O)(c2c(C)[nH]c3ccccc23)c2cc(Br)ccc21` (stereo not given), the activity change, negative = inhibition is -47%.
`CCc1ccc(S(=O)(=O)c2c(C(=O)c3ccc(C)c(C)c3)cnc3ccccc23)cc1`: the activity change, negative = inhibition was 5.96%.
Consider `Cc1ccccc1Oc1nc2ccccn2c(=O)c1/C=C(\C#N)c1nc2ccccc2[nH]1`, for which the activity change, negative = inhibition came out at 2.47%.
Consider `CCC(C)n1c(SCc2c(F)cccc2Cl)nc2ccsc2c1=O` (stereo not given), for which the activity change, negative = inhibition was -45.2%.
Regarding `Cn1nnnc1SCCCNCc1ccccc1OCc1ccc(Cl)cc1`, the activity change, negative = inhibition is -60%.
For the molecule `CCc1ccc(NC(=O)C2CCCN(S(=O)(=O)c3cccc4cccnc34)C2)cc1` (stereo not given), the activity change, negative = inhibition is -7.11%.
Consider `COc1ccc(CCCc2nnc(SCC(=O)Nc3ccc(OC)cc3)o2)cc1`, for which the activity change, negative = inhibition turned out to be 14%.
With `COc1ccc(CCN2CCC(CNC(=O)c3cnn(-c4cccc(Cl)c4)c3C3CCN(C(=O)OC(C)(C)C)CC3)CC2)cc1`, the Potency is 6.56 µM (active).

The record behind these values is PubChem BioAssay AID651784 (National Center for Advancing Translational Sciences (NCATS), 2012).
